The values that follow come from PubChem BioAssay (NCI).

The panel holds about 83,000 compounds, 20% with a hit somewhere; the sample as a whole holds those more often.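 Step 1: grow cells in 96-well plates. Step 2: add test compound at a single concentration. Step 3: incubate 48 h. Step 4: record percent growth.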 Unmarked numbers belong to inactive results. Activity calls are given as the source filed them. The calls were made as follows: active = growth percent below 10; inactive = the rest.

For one test, the system named is MDA-MB-231 breast. Nature of the test: NCI-60 one-dose screen, 48 h (100 = growth as untreated, 0 = no growth, -100 = all killed). Particulars: 10 µM unless noted.
As to `C=C1C(=O)O[C@H]2[C@H]1CC/C(COC(=O)NCc1ccc(Cn3c(=O)sn(CCCC)c3=O)cc1)=C\CC[C@@]1(C)O[C@@H]21`, the growth is 38.4%.

Turning to `O=C(Nc1ncc(Cc2ccccc2)s1)c1cc(-c2ccccc2)nc2ccccc12`, the growth was 104%.

Turning to `CC(=O)Oc1ccccc1C(=O)N(Cc1ccc2c(Cl)cc(Cl)c(O)c2n1)c1ccccc1`, the growth was 68.8%.

Regarding `O=C(Nc1ccccc1)Nc1ccccc1CNc1nc(Nc2ccc(OCCN3CCCC3)cc2)ncc1Cl`, the growth is 41.9%.

As for `C#Cc1ccc(NC(=O)Cc2ccc(/C=C/C(=O)c3nccn3C)cc2)cc1`, the growth is 54.4%.

For the molecule `O=C(O)c1nn(-c2ccc(Cl)cc2)nc1N1CCCC1`, the growth is 101%.

As to `CCc1ccc(Cc2cnc(NC(=O)c3cc(C)oc3C)s2)cc1`, the growth was 57.8%.

With `O=C(NCCN1CCOCC1)c1cncnc1Nc1ccc2c(ccn2Cc2ccccn2)c1`, the growth was 106%.

`CC/C(=C(/c1ccc(Cl)cc1)c1ccc(OCCN2CCCCCC2)cc1)c1ccccc1`: the growth is 83%.

On to `CC(=O)OCC(=O)O[C@@H]1C[C@]2(C(C)C)O[C@@]1(C)[C@@H]1CC[C@@H](C)[C@H]1[C@@H]2OC(=O)/C=C/c1ccccc1`, for which the growth was 82.9%.

In the case of `COc1ccc(C(=O)/C=C/c2ccc(C)cc2)cc1S(N)(=O)=O`, the growth was 58.9%.

Consider `Cc1ccc(Nc2oc(-c3ccccc3)nc2[P+](c2ccccc2)(c2ccccc2)c2ccccc2)cc1`, for which the growth is -83.5% (active).

Take `COc1ccc(N/N=C/c2ccc3c(c2)Sc2ccccc2N3C)cc1`: the growth was 84.2%.

As for `COc1ccc(N2C(=O)/C(=C/C(Cl)=C/c3ccc([N+](=O)[O-])cc3)SC2=S)cc1`, the growth was 7.73% (active).

As for `COc1ccc(C2=C/C(=C\c3ccccc3O)C(=O)N2Cc2ccccc2)cc1`, the growth is 93.7%.

`COC(=O)[C@H]1Cc2c([nH]c3ccccc23)[C@H](c2ccc3c(c2)OCO3)N1`: the growth is 98.5%.

Take `O=C(Nc1ncc(Cc2ccccc2)s1)c1ccc2c(c1)OCCO2`: the growth is 39.2%.

Consider `CC(=O)CC(=O)c1ccccc1.[Cu+2]`, for which the growth is 96.5%.

As to `COC1CC(O)C2=C(CC3C(/C(C)=C\CC=C(C)C)CCC3(C)O2)C1=O` (stereo not given), the growth was 115%.

With `Nc1c(C(=O)c2ccc(Cl)cc2)sc(Nc2ccccc2)c1-c1nc2ccccc2s1`, the growth is 18.8%.

For the molecule `C=CC(=O)Nc1ccc2ncnc(Nc3cccc(NS(=O)(=O)CCC)c3Cl)c2c1`, the growth is 24.3%.

In the case of `CCN1C(=O)N(CC)C2C1NC(=S)N2/N=C/C=C/c1ccccc1` (stereo not given), the growth was 18.5%.

Take `Oc1cccc2c1NCCC2`: the growth is 6.35% (active).

Take `CCOC(=O)c1cnc2sc(-c3ccc(OC)cc3)nc2c1Cl`: the growth is 101%.

For `Cc1ccc2nc(/C=C/c3ccc(N(C)C)cc3)cc(C)c2c1`, the growth was 38.4%.

For `C=CCOC(=O)C1=C(C)N(CC)C(=O)N(CC)C1c1c(Cl)n(C)c2ccccc12` (stereo not given), the growth is 80.6%.

As to `C=C(C)[C@@H]1CC[C@]2(COC(=O)c3cccnc3)CC[C@]3(C)[C@H](CC[C@@H]4[C@@]5(C)CCCN(C(=O)c6cccnc6)C(C)(C)[C@@H]5CC[C@]43C)[C@@H]12`, the growth was 52.7%.

For `COc1ccc(C2=NN3C(C2)c2cc(Br)ccc2OC3c2ccncc2)cc1` (stereo not given), the growth is 85%.

Take `C=CC(=O)NCc1cccc(Nc2ncc(Br)c(NCCCNC(=O)C3CCC3)n2)c1`: the growth is -26% (active).

With `O=C(O)/C=C/c1cn(-c2ccccc2)nc1-c1ccc(F)cc1`, the growth was 95%.

For the molecule `CCNCCNc1c(C)c(-c2ccc(C(F)(F)F)cc2)c(C#N)c2nc3ccccc3n12`, the growth is 90.9%.

As to `O=C1CCc2c(sc3[nH]c(=S)n(-c4cc(C(F)(F)F)cc(C(F)(F)F)c4)c(=O)c23)C1`, the growth is -42.5% (active).

For `COc1cc2cc(Oc3ccc(NC(=O)Nc4ccc(F)c(C(F)(F)F)c4)cc3)c(C)nc2cc1OCCN1CCCCC1`, the growth is 27.6%.

For the molecule `Cc1ccc2c(c1)CC(O)CC1C(=O)N(CCO)CC(=O)N21` (stereo not given), the growth is 92.4%.

For `CC(C)(C)CC(C)(C)Nc1c(-c2c(O)c3ccccc3oc2=O)nc2sccn12`, the growth is 93%.

With `O=C1NC(=O)C(=Cc2cc(-c3ccc(Cl)cc3)n(-c3ccccc3)n2)C(=O)N1`, the growth is 99.8%.

`CCOC(=O)c1c2c(n3ccc(NC(=O)CCN4CCCC4)cc13)C(=O)c1ncccc1C2=O`: the growth was -71.2% (active).

Turning to `COc1ccc(-c2ccc(-c3ccc(C(=N)N)o3)o2)cc1`, the growth was 8.3% (active).

Turning to `CC(C)c1nc(N(C)S(C)(=O)=O)nc(-c2ccc(F)cc2)c1/C=C/C(=O)C[C@@H](O)CC(=O)O`, the growth is 110%.

As for `CCOc1cc(\C=N/N=C(N)/C(N)=N\N=C/c2ccc(O)c(OCC)c2)ccc1O`, the growth is 94.7%.

A further test concerns RXF 393 renal. Described as above. Particulars: 10 µM unless noted.
With `C=C1C(=O)O[C@H]2[C@H]1CC/C(COC(=O)NCc1ccc(Cn3c(=O)sn(CCCC)c3=O)cc1)=C\CC[C@@]1(C)O[C@@H]21`, the growth is 33.5%.

Consider `O=C(Nc1ncc(Cc2ccccc2)s1)c1cc(-c2ccccc2)nc2ccccc12`, for which the growth was 90.5%.

Take `CC(=O)Oc1ccccc1C(=O)N(Cc1ccc2c(Cl)cc(Cl)c(O)c2n1)c1ccccc1`: the growth is 60.7%.

For `O=C(Nc1ccccc1)Nc1ccccc1CNc1nc(Nc2ccc(OCCN3CCCC3)cc2)ncc1Cl`, the growth is 33.7%.

Regarding `C#Cc1ccc(NC(=O)Cc2ccc(/C=C/C(=O)c3nccn3C)cc2)cc1`, the growth is 21.8%.

As to `O=C(O)c1nn(-c2ccc(Cl)cc2)nc1N1CCCC1`, the growth was 85.4%.

As to `CCc1ccc(Cc2cnc(NC(=O)c3cc(C)oc3C)s2)cc1`, the growth is 15.4%.

As for `O=C(NCCN1CCOCC1)c1cncnc1Nc1ccc2c(ccn2Cc2ccccn2)c1`, the growth was 134%.

Consider `CC/C(=C(/c1ccc(Cl)cc1)c1ccc(OCCN2CCCCCC2)cc1)c1ccccc1`, for which the growth was 72.5%.

As for `CC(=O)OCC(=O)O[C@@H]1C[C@]2(C(C)C)O[C@@]1(C)[C@@H]1CC[C@@H](C)[C@H]1[C@@H]2OC(=O)/C=C/c1ccccc1`, the growth was -2.3% (active).

With `COc1ccc(C(=O)/C=C/c2ccc(C)cc2)cc1S(N)(=O)=O`, the growth is 74.4%.

Turning to `Cc1ccc(Nc2oc(-c3ccccc3)nc2[P+](c2ccccc2)(c2ccccc2)c2ccccc2)cc1`, the growth is -69.1% (active).

Take `COc1ccc(N/N=C/c2ccc3c(c2)Sc2ccccc2N3C)cc1`: the growth was 105%.

Take `COc1ccc(N2C(=O)/C(=C/C(Cl)=C/c3ccc([N+](=O)[O-])cc3)SC2=S)cc1`: the growth is -77.9% (active).

In the case of `COc1ccc(C2=C/C(=C\c3ccccc3O)C(=O)N2Cc2ccccc2)cc1`, the growth was 76.2%.

As for `COC(=O)[C@H]1Cc2c([nH]c3ccccc23)[C@H](c2ccc3c(c2)OCO3)N1`, the growth was 109%.

For the molecule `O=C(Nc1ncc(Cc2ccccc2)s1)c1ccc2c(c1)OCCO2`, the growth is 10.2%.

Consider `CC(=O)CC(=O)c1ccccc1.[Cu+2]`, for which the growth is 125%.

Regarding `COC1CC(O)C2=C(CC3C(/C(C)=C\CC=C(C)C)CCC3(C)O2)C1=O` (stereo not given), the growth is 110%.

Turning to `Nc1c(C(=O)c2ccc(Cl)cc2)sc(Nc2ccccc2)c1-c1nc2ccccc2s1`, the growth was 72.8%.

Consider `C=CC(=O)Nc1ccc2ncnc(Nc3cccc(NS(=O)(=O)CCC)c3Cl)c2c1`, for which the growth is 15.1%.

On to `CCN1C(=O)N(CC)C2C1NC(=S)N2/N=C/C=C/c1ccccc1` (stereo not given), for which the growth is 18.8%.

As for `Oc1cccc2c1NCCC2`, the growth is 43.9%.

With `CCOC(=O)c1cnc2sc(-c3ccc(OC)cc3)nc2c1Cl`, the growth was 101%.

Regarding `Cc1ccc2nc(/C=C/c3ccc(N(C)C)cc3)cc(C)c2c1`, the growth was 29.4%.

For `C=CCOC(=O)C1=C(C)N(CC)C(=O)N(CC)C1c1c(Cl)n(C)c2ccccc12` (stereo not given), the growth is 98.3%.

Regarding `C=C(C)[C@@H]1CC[C@]2(COC(=O)c3cccnc3)CC[C@]3(C)[C@H](CC[C@@H]4[C@@]5(C)CCCN(C(=O)c6cccnc6)C(C)(C)[C@@H]5CC[C@]43C)[C@@H]12`, the growth is 56.1%.

Consider `COc1ccc(C2=NN3C(C2)c2cc(Br)ccc2OC3c2ccncc2)cc1` (stereo not given), for which the growth was 95.4%.

Take `C=CC(=O)NCc1cccc(Nc2ncc(Br)c(NCCCNC(=O)C3CCC3)n2)c1`: the growth was -74.6% (active).

Take `O=C(O)/C=C/c1cn(-c2ccccc2)nc1-c1ccc(F)cc1`: the growth is 113%.

In the case of `CCNCCNc1c(C)c(-c2ccc(C(F)(F)F)cc2)c(C#N)c2nc3ccccc3n12`, the growth was 90.4%.

With `O=C1CCc2c(sc3[nH]c(=S)n(-c4cc(C(F)(F)F)cc(C(F)(F)F)c4)c(=O)c23)C1`, the growth is -3.65% (active).

Take `COc1cc2cc(Oc3ccc(NC(=O)Nc4ccc(F)c(C(F)(F)F)c4)cc3)c(C)nc2cc1OCCN1CCCCC1`: the growth was 59.5%.

For the molecule `Cc1ccc2c(c1)CC(O)CC1C(=O)N(CCO)CC(=O)N21` (stereo not given), the growth was 90.5%.

As for `CC(C)(C)CC(C)(C)Nc1c(-c2c(O)c3ccccc3oc2=O)nc2sccn12`, the growth was 103%.

For `O=C1NC(=O)C(=Cc2cc(-c3ccc(Cl)cc3)n(-c3ccccc3)n2)C(=O)N1`, the growth was 86%.

Consider `CCOC(=O)c1c2c(n3ccc(NC(=O)CCN4CCCC4)cc13)C(=O)c1ncccc1C2=O`, for which the growth is 47.5%.

On to `COc1ccc(-c2ccc(-c3ccc(C(=N)N)o3)o2)cc1`, for which the growth was 25.1%.

For the molecule `CC(C)c1nc(N(C)S(C)(=O)=O)nc(-c2ccc(F)cc2)c1/C=C/C(=O)C[C@@H](O)CC(=O)O`, the growth was 124%.

On to `CCOc1cc(\C=N/N=C(N)/C(N)=N\N=C/c2ccc(O)c(OCC)c2)ccc1O`, for which the growth is 95.9%.
